Experimental data reported in PubChem BioAssay.
For some assays here: Potency and affinity values are given separately. Active and inactive are the calls of the source. Unless noted, how the calls were made is not given here.

Key:
[1] = antimalarial activity against Dd2 strain (AID 2302;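 active means growth inhibition above 50% at the single 2 µM test dose, taken to imply half-maximal potency below 2 µM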;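 further: 0% = DMSO untreated growth and 100% = chloroquine plus artemisinin killed control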); details: P. falciparum Dd2 in RBCs, LDH growth readout, 72 h; at 2 µM; hits give high values
[2] = human hepatoma cell viability loss – ATP luminescence, cytotoxicity control for P. falciparum antimalarial project, primary screen (AID 2303;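 active means inhibition above 50%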;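 further: 0% = DMSO wells and 100% = digitonin-killed cells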); details: HepG2 viability, 24-48 h, at 10 µM, hits give high values
[3] = molecular target: L-lactate dehydrogenase (Plasmodium falciparum (isolate CDC / Honduras)) (UniProt Q27743); experiment: PfLDH activity inhibition – cell lysate, 3D7 strain, counter-screen for P. falciparum growth inhibition project (AID 2304);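 further: 0% = vehicle and 100% = reference inhibitor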; details: P. falciparum 3D7 crude extract, LDH APAD/NBT absorbance; at 2 µM; hits give high values
Chain of L-lactate dehydrogenase (Plasmodium falciparum (isolate CDC / Honduras)) (Q27743 whole entry, looked up): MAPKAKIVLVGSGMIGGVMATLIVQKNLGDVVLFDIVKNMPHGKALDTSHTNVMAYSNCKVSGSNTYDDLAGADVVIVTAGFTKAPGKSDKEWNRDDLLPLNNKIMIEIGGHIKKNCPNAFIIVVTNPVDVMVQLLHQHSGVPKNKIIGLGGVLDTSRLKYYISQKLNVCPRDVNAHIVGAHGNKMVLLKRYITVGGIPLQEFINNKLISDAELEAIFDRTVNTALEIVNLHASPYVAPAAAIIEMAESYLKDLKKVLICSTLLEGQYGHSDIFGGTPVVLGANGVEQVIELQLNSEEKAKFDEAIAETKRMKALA

[4] = inhibition of 3D7 malaria parasite growth – strain 3D7 (AID 2306);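 further: 0% = DMSO wells and 100% = chloroquine plus artemisinin control wells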; details: P. falciparum 3D7 erythrocytic growth, LDH absorbance, 72 h; at 2 µM; hits give high values
[5] = molecular target: Calcium-dependent protein kinase 1 (Plasmodium falciparum (isolate 3D7)) (UniProt P62344); experiment: PfCDPK1 kinase inhibitors, biochemical, TCAMS library (AID 1159585; cut-off not given, nearly all actives have IC50 up to about 0.98 µM;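 further: inhibitors leave more ATP so luminescence rises with inhibition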); details: recombinant PfCDPK1, Kinase-Glo ATP depletion luminescence
Chain of Calcium-dependent protein kinase 1 (Plasmodium falciparum (isolate 3D7)) (P62344 whole entry, looked up): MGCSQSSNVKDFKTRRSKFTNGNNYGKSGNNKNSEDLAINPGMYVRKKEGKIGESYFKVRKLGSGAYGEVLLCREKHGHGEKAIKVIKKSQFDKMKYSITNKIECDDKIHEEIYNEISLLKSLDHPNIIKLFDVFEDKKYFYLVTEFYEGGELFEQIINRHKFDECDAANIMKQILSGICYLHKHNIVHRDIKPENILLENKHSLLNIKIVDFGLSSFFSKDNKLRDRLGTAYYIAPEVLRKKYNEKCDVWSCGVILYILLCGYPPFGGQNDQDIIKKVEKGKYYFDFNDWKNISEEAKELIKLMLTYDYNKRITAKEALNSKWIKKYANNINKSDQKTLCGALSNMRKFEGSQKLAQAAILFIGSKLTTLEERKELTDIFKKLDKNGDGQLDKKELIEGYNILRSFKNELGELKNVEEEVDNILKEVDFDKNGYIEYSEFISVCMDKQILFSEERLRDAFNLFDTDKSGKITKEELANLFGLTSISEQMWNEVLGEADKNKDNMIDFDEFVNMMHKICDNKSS

[6] = molecular target: Plasmodium falciparum protein kinase 6 (PK6, PF3D7_1337100) (UniProt Q8IDW1); experiment: PfPK6 kinase inhibitors, biochemical, TCAMS library (AID 1159586); details: recombinant PfPK6, Kinase-Glo ATP depletion luminescence
Chain of Plasmodium falciparum protein kinase 6 (PK6, PF3D7_1337100) (Q8IDW1 1-305): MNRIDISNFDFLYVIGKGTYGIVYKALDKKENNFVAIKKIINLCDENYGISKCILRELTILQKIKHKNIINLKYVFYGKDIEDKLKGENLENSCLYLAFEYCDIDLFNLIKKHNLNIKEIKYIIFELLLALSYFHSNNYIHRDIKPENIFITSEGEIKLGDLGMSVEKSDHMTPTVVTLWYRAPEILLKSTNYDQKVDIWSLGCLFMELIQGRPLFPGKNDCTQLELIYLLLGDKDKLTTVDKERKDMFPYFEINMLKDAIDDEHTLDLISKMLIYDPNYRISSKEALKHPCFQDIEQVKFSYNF

[7] = molecular target: Protein kinase 7 (PK7), Plasmodium falciparum 3D7 (PF3D7_0213400) (UniProt Q7YTF7); experiment: inhibition of Plasmodium PK7 catalytic activity – biochemical, TCAMS antimalarial set, Kinase-Glo luminescence (AID 1159587); details: recombinant PfPK7, Kinase-Glo ATP depletion luminescence
Chain of Protein kinase 7 (PK7), Plasmodium falciparum 3D7 (PF3D7_0213400) (Q7YTF7 1-343): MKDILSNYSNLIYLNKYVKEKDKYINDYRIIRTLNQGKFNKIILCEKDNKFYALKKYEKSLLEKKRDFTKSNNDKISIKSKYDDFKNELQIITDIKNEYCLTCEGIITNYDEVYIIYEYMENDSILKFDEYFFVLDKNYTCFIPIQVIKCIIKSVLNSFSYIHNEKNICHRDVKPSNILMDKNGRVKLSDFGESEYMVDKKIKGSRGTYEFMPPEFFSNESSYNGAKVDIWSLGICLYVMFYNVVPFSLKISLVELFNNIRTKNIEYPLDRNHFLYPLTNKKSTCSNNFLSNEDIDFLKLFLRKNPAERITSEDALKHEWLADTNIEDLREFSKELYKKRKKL

[8] = molecular target: Calcium-dependent protein kinase 4 (Plasmodium falciparum (isolate 3D7)) (UniProt Q8IBS5); experiment: PfCDPK4 kinase inhibitors, biochemical, TCAMS library (AID 1159588; cut-off not given, nearly all actives have IC50 up to about 0.91 µM); details: recombinant PfCDPK4, Kinase-Glo ATP depletion luminescence
Chain of Calcium-dependent protein kinase 4 (Plasmodium falciparum (isolate 3D7)) (Q8IBS5 whole entry, looked up): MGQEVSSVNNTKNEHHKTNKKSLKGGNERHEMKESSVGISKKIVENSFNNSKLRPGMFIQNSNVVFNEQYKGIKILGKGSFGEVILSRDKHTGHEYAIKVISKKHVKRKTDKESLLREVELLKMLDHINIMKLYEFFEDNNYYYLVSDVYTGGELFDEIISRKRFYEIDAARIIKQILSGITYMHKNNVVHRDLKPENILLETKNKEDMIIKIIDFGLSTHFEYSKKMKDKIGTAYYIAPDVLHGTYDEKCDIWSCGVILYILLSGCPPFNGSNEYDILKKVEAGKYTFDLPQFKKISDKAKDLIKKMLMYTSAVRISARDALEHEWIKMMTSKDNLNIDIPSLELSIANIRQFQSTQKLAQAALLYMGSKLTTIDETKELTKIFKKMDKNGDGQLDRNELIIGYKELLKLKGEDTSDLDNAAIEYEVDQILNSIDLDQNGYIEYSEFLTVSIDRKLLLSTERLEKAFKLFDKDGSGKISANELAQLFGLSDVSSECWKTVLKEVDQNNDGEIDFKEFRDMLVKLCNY

CC1(C)N=C(N)N=C(N)N1c1cccc(Cl)c1
inactive: inhibition [3] -1% | outcome [5] | outcome [6] | outcome [7] | outcome [8]
active: growth inhibition [1] 96% | inhibition [2] 69% | growth inhibition [4] 96%

FC(F)(F)c1cccc(NC(=S)NN=Cc2ccccn2)c1
inactive: inhibition [2] 29% | inhibition [3] -7% | outcome [5] | outcome [6] | outcome [7] | outcome [8]
active: growth inhibition [1] 99% | growth inhibition [4] 100%

CCOc1ccc2nc(NC(=O)c3csnn3)sc2c1
active: growth inhibition [1] 98% | growth inhibition [4] 100%
inactive: inhibition [2] 6% | inhibition [3] 1% | outcome [5] | outcome [6] | outcome [7] | outcome [8]

CC(C)c1ccc(O)cc1Nc1ccnc2ccc(C(F)(F)F)cc12
inactive: inhibition [2] 6% | inhibition [3] -6% | outcome [5] | outcome [6] | outcome [7] | outcome [8]
active: growth inhibition [1] 90% | growth inhibition [4] 97%

CCOc1cc2ncnc(Nc3ccc(OCc4c(F)cccc4F)c(OC)c3)c2cc1OCC
active: growth inhibition [1] 60% | growth inhibition [4] 96%
inactive: inhibition [2] 7% | inhibition [3] -2% | outcome [5] | outcome [6] | outcome [7] | outcome [8]

CS(=O)(=O)CCNCc1nc(-c2ccc3c(Nc4ccc(F)c(O)c4)ccnc3c2)cs1
inactive: inhibition [2] -10% | inhibition [3] 3% | outcome [5] | outcome [6] | outcome [7] | outcome [8]
active: growth inhibition [1] 84% | growth inhibition [4] 95%

COc1ccc2nc(N)nc(C)c2c1
inactive: growth inhibition [1] 1% | inhibition [2] 5% | inhibition [3] 5% | outcome [5] | outcome [6] | outcome [7] | outcome [8]
active: growth inhibition [4] 90%

O=C(Nc1ccc(N2CCN(Cc3ccccc3)CC2)cc1)c1cccs1
inactive: inhibition [2] -1% | inhibition [3] 2% | outcome [5] | outcome [6] | outcome [7] | outcome [8]
active: growth inhibition [1] 86% | growth inhibition [4] 87%

NC1CCN(CCNCc2cccc(-c3ccc(-c4nc5ccc(C(F)(F)F)cc5[nH]4)cc3)c2)C1 (stereo not given)
active: growth inhibition [1] 75% | growth inhibition [4] 98%
inactive: inhibition [2] 19% | inhibition [3] 1% | outcome [5] | outcome [6] | outcome [7] | outcome [8]

Cc1ccc(NC(=O)Nc2ccccc2F)cc1-c1ccc(C(=O)Nc2ccncc2)cc1
active: growth inhibition [1] 54% | growth inhibition [4] 99%
inactive: inhibition [2] 36% | inhibition [3] 3% | outcome [5] | outcome [6] | outcome [7] | outcome [8]

CN1CCCC(CN2CCN(Cc3ccc(-c4cccc(-c5nc6ccccc6[nH]5)c4)cc3)CC2)C1 (stereo not given)
inactive: inhibition [3] -3% | outcome [5] | outcome [6] | outcome [7] | outcome [8]
active: growth inhibition [1] 100% | inhibition [2] 57% | growth inhibition [4] 101%

CCN(CC)CCN(CCCc1ccc(-c2ccc(C(F)(F)F)cc2)cc1)C(=O)Cn1c(CCc2cccc(F)c2F)nc(=O)c2ccccc21
inactive: growth inhibition [1] 49% | inhibition [2] 37% | inhibition [3] 3% | outcome [5] | outcome [6] | outcome [7] | outcome [8]
active: growth inhibition [4] 101%

Cc1ccc2[nH]c(-c3ccccc3N)cc2c1
active: growth inhibition [4] 97%
inactive: growth inhibition [1] 8% | inhibition [2] 11% | inhibition [3] 8% | outcome [5] | outcome [6] | outcome [7] | outcome [8]

COc1ccccc1NC(=O)Nc1cccc(-c2ccc(-c3nc4c(C)cccc4[nH]3)s2)c1
active: growth inhibition [4] 100%
inactive: growth inhibition [1] 46% | inhibition [2] 19% | inhibition [3] 3% | outcome [5] | outcome [6] | outcome [7] | outcome [8]

O=C(NCc1cccc(F)c1)Nc1cccc(-c2cccc(-c3nc4ccc(C(F)(F)F)cc4[nH]3)c2)c1
inactive: growth inhibition [1] 32% | inhibition [3] -7% | outcome [5] | outcome [6] | outcome [7] | outcome [8]
active: inhibition [2] 55% | growth inhibition [4] 93%

CC(=O)N(C)c1ccc(C(=O)Nc2cccc(-c3cccc(-c4nc5ccc(C(F)(F)F)cc5[nH]4)c3)c2)cc1
inactive: growth inhibition [1] 29% | inhibition [2] 31% | inhibition [3] -6% | outcome [5] | outcome [6] | outcome [7] | outcome [8]
active: growth inhibition [4] 96%

COc1c(C2CCN(CCCCNC(=O)c3cc(-c4ccc(C#N)cc4)n[nH]3)CC2)ccc2c1CCCC2
active: growth inhibition [4] 86%
inactive: growth inhibition [1] 15% | inhibition [2] 36% | inhibition [3] -6% | outcome [5] | outcome [6] | outcome [7] | outcome [8]

CCc1nc2nc(C)cc(Nc3cc(C)cc(C)c3)n2n1
active: growth inhibition [1] 96% | growth inhibition [4] 96%
inactive: inhibition [2] 21% | inhibition [3] 7% | outcome [5] | outcome [6] | outcome [7] | outcome [8]

CN(C)Cc1c(O)ccc2oc(Cc3ccccc3)cc12
inactive: inhibition [2] 0% | inhibition [3] 0% | outcome [5] | outcome [6] | outcome [7] | outcome [8]
active: growth inhibition [1] 94% | growth inhibition [4] 99%

CCCCCCN1CCCN(Cc2cccc(NC(=O)c3cc4ccccc4s3)c2)CC1
active: growth inhibition [1] 53% | growth inhibition [4] 88%
inactive: inhibition [2] 31% | inhibition [3] 6% | outcome [5] | outcome [6] | outcome [7] | outcome [8]

CCc1cn2c3c(cc(C(=O)N[C@@H](Cc4ccccc4)[C@H](O)CNC(C)(C)CCCC(C)C)cc13)N(C)S(=O)(=O)C2
inactive: inhibition [3] 8% | outcome [5] | outcome [6] | outcome [7] | outcome [8]
active: growth inhibition [1] 98% | inhibition [2] 71% | growth inhibition [4] 98%

Cc1cc(OCCCN2CCC(NS(=O)(=O)c3ccc(C(F)(F)F)cc3)CC2)c2ccccc2n1
active: growth inhibition [4] 95%
inactive: growth inhibition [1] 24% | inhibition [2] 12% | inhibition [3] 1% | outcome [5] | outcome [6] | outcome [7] | outcome [8]

Cc1cc(OCCCNc2nc(NCCc3ccc(O)cc3)nc(N3CCNCC3)n2)c(Cl)c(C)c1Cl
active: inhibition [2] 54% | growth inhibition [4] 99%
inactive: growth inhibition [1] 8% | inhibition [3] 5% | outcome [5] | outcome [6] | outcome [7] | outcome [8]

COc1ccc(C2NCCc3c2[nH]c2ccccc32)cc1CN1CCN(c2ccc(F)cc2)CC1 (stereo not given)
inactive: inhibition [2] 37% | inhibition [3] -1% | outcome [5] | outcome [6] | outcome [7] | outcome [8]
active: growth inhibition [1] 56% | growth inhibition [4] 97%

Cc1cc(OCCCN2CCN(CCN3CCOCC3)CC2)ccc1NC(=O)COc1ccc(Cl)cc1C(=O)c1cc(Cl)cc(C#N)c1
active: growth inhibition [1] 78% | growth inhibition [4] 99%
inactive: inhibition [2] 30% | inhibition [3] -3% | outcome [5] | outcome [6] | outcome [7] | outcome [8]

Cc1cccc(-c2cc3cc(Nc4ccnc5cc(-c6nccs6)ccc45)ccc3[nH]2)c1
active: growth inhibition [1] 100% | growth inhibition [4] 101%
inactive: inhibition [2] 0% | inhibition [3] 1% | outcome [5] | outcome [6] | outcome [7] | outcome [8]

Cc1c2ccncc2c(C)c2c1[nH]c1cc(Cc3ccccc3)c(O)cc12
active: growth inhibition [1] 99% | inhibition [2] 99% | growth inhibition [4] 100%
inactive: inhibition [3] -4% | outcome [5] | outcome [6] | outcome [7] | outcome [8]

Cc1nn(C)cc1C(C)Nc1nncc(-c2ccc(C(F)(F)F)cc2)n1 (stereo not given)
inactive: inhibition [2] -3% | inhibition [3] -5% | outcome [5] | outcome [6] | outcome [7] | outcome [8]
active: growth inhibition [1] 99% | growth inhibition [4] 100%

Oc1ccc(CN2CCC(NCc3cccc(C(F)(F)F)c3)CC2)cc1
active: growth inhibition [1] 64% | growth inhibition [4] 101%
inactive: inhibition [2] 10% | inhibition [3] 5% | outcome [5] | outcome [6] | outcome [7] | outcome [8]

CCN(CC)CCNC(=O)c1ccc(NC(=O)c2cc(-c3ccncc3)nc3ccccc23)cc1
inactive: growth inhibition [1] 2% | inhibition [2] 1% | inhibition [3] -3% | outcome [5] | outcome [6] | outcome [7] | outcome [8]
active: growth inhibition [4] 97%

CN(C)CCCN1C(=O)c2[nH]nc(-c3ccc(Cl)cc3O)c2C1c1ccc(Cl)cc1 (stereo not given)
active: inhibition [2] 57% | growth inhibition [4] 99%
inactive: growth inhibition [1] 15% | inhibition [3] 4% | outcome [5] | outcome [6] | outcome [7] | outcome [8]

O=C(Nc1ccc(SC(F)(F)F)cc1)Nc1ccnc2ccccc12
inactive: growth inhibition [1] 42% | inhibition [2] 26% | inhibition [3] -2% | outcome [5] | outcome [6] | outcome [7] | outcome [8]
active: growth inhibition [4] 95%

C=CC[C@H](C[C@H](O)[C@H](Cc1ccccc1)NC(=O)c1nn(-c2ccccc2)nc1C)C(=O)NC1CCCCC1
inactive: growth inhibition [1] 3% | inhibition [2] 6% | inhibition [3] 5% | outcome [5] | outcome [6] | outcome [7] | outcome [8]
active: growth inhibition [4] 94%

O=C(/C=C/c1ccc(Cl)c(Cl)c1)NCCCCCN1CCCC(CNC(=O)c2sc3ccccc3c2Cl)C1 (stereo not given)
active: growth inhibition [4] 98%
inactive: growth inhibition [1] -3% | inhibition [2] 42% | inhibition [3] 4% | outcome [5] | outcome [6] | outcome [7] | outcome [8]

O=C(NCCN1CCCC1)N1CCCN(c2ncnc3cc(-c4ccc(F)cc4)sc23)CC1
active: growth inhibition [4] 81%
inactive: growth inhibition [1] 19% | inhibition [2] 5% | inhibition [3] 5% | outcome [5] | outcome [6] | outcome [7] | outcome [8]

CCOC(=O)c1ccc(NC(=O)N[C@@H](Cc2ccccc2)C(=O)NC2CCN(Cc3ccc(O)cc3)C2)cc1 (stereo not given in full)
active: growth inhibition [4] 95%
inactive: growth inhibition [1] 2% | inhibition [2] 7% | inhibition [3] -6% | outcome [5] | outcome [6] | outcome [7] | outcome [8]

CNc1ccc(CNCc2cccc(-c3ccc(-c4nc5c(C)cccc5[nH]4)s3)c2)cc1
inactive: inhibition [2] 23% | inhibition [3] -2% | outcome [5] | outcome [6] | outcome [7] | outcome [8]
active: growth inhibition [1] 88% | growth inhibition [4] 101%

O=C(NCCCNc1ccnc2cc(Cl)ccc12)c1ccccc1F
inactive: inhibition [2] 18% | inhibition [3] 3% | outcome [5] | outcome [6] | outcome [7] | outcome [8]
active: growth inhibition [1] 97% | growth inhibition [4] 100%

CCCCn1c(=N)c(C(=O)NCc2cccnc2)cc2c(=O)n3cccc(C)c3nc21
active: growth inhibition [4] 101%
inactive: growth inhibition [1] 47% | inhibition [2] 7% | inhibition [3] -2% | outcome [5] | outcome [6] | outcome [7] | outcome [8]

CSc1ccc(NC(=O)Nc2cc(C)nc3ccccc23)cc1Br
inactive: inhibition [2] 7% | inhibition [3] -6% | outcome [5] | outcome [6] | outcome [7] | outcome [8]
active: growth inhibition [1] 66% | growth inhibition [4] 101%
